PubChem BioAssay AID2158 (National Center for Advancing Translational Sciences (NCATS), 2009)
Values joined by “and” are separate entries in the source; they are usually repeats but may differ in a detail not shown here. Identical values can stand only once. Results filed as inconclusive are left out. Active and inactive are the calls of the source. Calls follow the shape of the dose curve; as a rule, active = well fitted inhibition curve with a large enough effect; inconclusive = small, poorly fitted or top-dose-only effect; inactive = no such curve, though single readings can be large or run the other way.

Target: Cruzipain (Trypanosoma cruzi) (UniProt P25779)
Assay: Confirmation qHTS Assay for Inhibitors of Cruzain; also: nearly all actives have a fitted effect of over 40% in size;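 as to activity change, negative = inhibition: plate controls were uninhibited enzyme control for no effect and buffer wells lacking enzyme for full effect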
Details: purified cruzain, Z-FR-AMC fluorescence, 0.01% Triton
Summary of the method: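 Reaction progress from the 60 s rise in AMC fluorescence (ex 360, em 450 nm) after adding 2 uM Z-FR-AMC. Before this, 1.5 nM cruzain sat 15 min at room temperature with compound in pH 5.5 acetate buffer with 5 mM DTT and 0.01% Triton X-100.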
Potency is read from the fitted curve at half-maximal effect.

Cruzipain (Trypanosoma cruzi), sequence (P25779 123-467 limits assumed): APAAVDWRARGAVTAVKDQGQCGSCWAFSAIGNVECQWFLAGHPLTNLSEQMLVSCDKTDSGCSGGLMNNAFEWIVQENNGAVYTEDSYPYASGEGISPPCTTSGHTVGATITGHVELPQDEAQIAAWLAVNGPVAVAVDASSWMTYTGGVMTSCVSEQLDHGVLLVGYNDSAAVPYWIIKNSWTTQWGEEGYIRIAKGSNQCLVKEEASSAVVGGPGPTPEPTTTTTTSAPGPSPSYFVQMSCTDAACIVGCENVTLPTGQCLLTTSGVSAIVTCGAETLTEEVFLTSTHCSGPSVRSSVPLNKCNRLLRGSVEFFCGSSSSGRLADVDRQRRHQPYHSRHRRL

SMILES | activity change, negative = inhibition | Potency
Cc1cccc(Cn2cc(/C=C(/C#N)C(=O)Nc3cccc(Cl)c3)c3ccccc32)c1 | -2.85% (inactive) | –
Cc1ccc(S(=O)(=O)NC(N)=NCCC[C@@H](N)C(=O)Nc2cc(C(F)(F)F)ccc2Cl)cc1 | -17.2% (inactive) | –
Cc1ccc(COc2ccc3oc(-c4ccccc4)c(C(=O)O)c3c2)cc1 | -34.5% (inactive) | –
Cn1c(C(=O)NCCN2CCCCCC2)cc2c(=O)n(C)c3ccccc3c21 | – | 25.1 µM (active)
CCOc1cccc(-c2nn3c(-c4cc(C)[nH]n4)nnc3s2)c1 | -3.99% (inactive) | –
COCC(C)NC(=O)Cn1c(SCc2ccccc2)nc2ccccc21 (configuration not stated) | -6.96% (inactive) | –
O=C(NC1CCCC1)c1ccc2nc(-c3ccco3)c(-c3ccco3)nc2c1 | – | 8.91 µM (active)
O=c1oc2ccccc2cc1-c1csc(Cc2nc(-c3ccc(Br)cc3)cs2)n1 | 1.72% (inactive) | –
CC(C)(C)OC(=O)Cc1nnc(C(C(=O)OCc2ccccc2)c2ccccc2)s1 (configuration not stated) | -12.2% (inactive) | –
CCn1cnc2c(Nc3ccc(Cc4cccnc4)cc3)nc(C#N)nc21 | – | 14.1 µM (active)
N#Cc1nc(NCC(F)F)nc(Nc2cc(F)cc(F)c2)n1 | – | 0.0251 µM (active)
N#Cc1nc(N2CCOCC2)nc(N2CCOCC2)n1 | – | 3.55 µM (active) and 5.01 µM (active)
Cc1cccc(OCCn2c(CCNC(=O)C3CCCCC3)nc3ccccc32)c1 | – | 0.891 µM (active)
COc1ccccc1N1CCN(C(=O)CN(c2ccccc2OC)S(=O)(=O)c2ccccc2)CC1 | -10.1% (inactive) | –
COc1ccc(NC(=O)C(OC(=O)CNC(=O)c2ccccc2)c2ccccc2)c(C)c1 (configuration not stated) | – | 8.91 µM (active)
N#CCSc1nc2scc(-c3cccs3)c2c(=O)n1CCc1ccccc1 | -7.68% (inactive) | –
O=C(NCCc1nc2ccccc2[nH]1)c1cc([N+](=O)[O-])cc([N+](=O)[O-])c1 | – | 0.794 µM (active)
CC(=O)NCCCc1ccc(C(=O)COC(=O)CNC(=O)c2ccc3ccccc3c2)cc1 | -5.36% (inactive) | –
COc1ccc(NC(=O)C(OC(=O)CNC(=O)c2ccccc2)c2ccccc2)cc1F (configuration not stated) | – | 11.2 µM (active)
O=C(CNC(=O)c1ccccc1)OCC(=O)c1ccc2ccccc2c1 | – | 15.8 µM (active)
CCOc1ccc(-c2nn3c(-c4cc(-c5ccccc5)n[nH]4)nnc3s2)cc1 | -7.68% (inactive) and -5.69% (inactive) | –
CC(C)(C)c1ccc(C(=O)NCC(=O)OC(C(=O)Nc2cc(C(F)(F)F)ccc2Cl)c2ccccc2)cc1 (configuration not stated) | -14% (inactive) | –
